What was measured:
Test in all cases: log2 ratio of Biotin-Ahx-Ub-VS probe labelling (fragment/DMSO); higher = less target engagement (more negative = stronger competition), active = hit call of the paper (q ≤ 0.05, log2 ratio ≤ -1)
Settings in all cases: compound concentration: 200 uM; treatment time: 3 h
USP34 = USP34 (UniProt Q70CQ2)
In short: (§1)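 Each value is an average log2 ratio of fragment to vehicle, tested by unpaired t-test. The underlying Spectronaut label-free quantities were global-median-normalised, and only proteins with ≥2 unique peptides were included. Triplicate HEK293T lysate samples (495 µg) were exposed to fragment at 200 µM or vehicle for 3 h, then to Biotin-Ahx-Ub-VS at 0.5 µM final for 1 h, before NeutrAvidin enrichment of labelled DUBs, LysC and trypsin digestion, and diaPASEF LC-MS/MS.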

USP36 = molecular target: T1, USP36 (UniProt Q9P275)
T1 sequence (whole entry): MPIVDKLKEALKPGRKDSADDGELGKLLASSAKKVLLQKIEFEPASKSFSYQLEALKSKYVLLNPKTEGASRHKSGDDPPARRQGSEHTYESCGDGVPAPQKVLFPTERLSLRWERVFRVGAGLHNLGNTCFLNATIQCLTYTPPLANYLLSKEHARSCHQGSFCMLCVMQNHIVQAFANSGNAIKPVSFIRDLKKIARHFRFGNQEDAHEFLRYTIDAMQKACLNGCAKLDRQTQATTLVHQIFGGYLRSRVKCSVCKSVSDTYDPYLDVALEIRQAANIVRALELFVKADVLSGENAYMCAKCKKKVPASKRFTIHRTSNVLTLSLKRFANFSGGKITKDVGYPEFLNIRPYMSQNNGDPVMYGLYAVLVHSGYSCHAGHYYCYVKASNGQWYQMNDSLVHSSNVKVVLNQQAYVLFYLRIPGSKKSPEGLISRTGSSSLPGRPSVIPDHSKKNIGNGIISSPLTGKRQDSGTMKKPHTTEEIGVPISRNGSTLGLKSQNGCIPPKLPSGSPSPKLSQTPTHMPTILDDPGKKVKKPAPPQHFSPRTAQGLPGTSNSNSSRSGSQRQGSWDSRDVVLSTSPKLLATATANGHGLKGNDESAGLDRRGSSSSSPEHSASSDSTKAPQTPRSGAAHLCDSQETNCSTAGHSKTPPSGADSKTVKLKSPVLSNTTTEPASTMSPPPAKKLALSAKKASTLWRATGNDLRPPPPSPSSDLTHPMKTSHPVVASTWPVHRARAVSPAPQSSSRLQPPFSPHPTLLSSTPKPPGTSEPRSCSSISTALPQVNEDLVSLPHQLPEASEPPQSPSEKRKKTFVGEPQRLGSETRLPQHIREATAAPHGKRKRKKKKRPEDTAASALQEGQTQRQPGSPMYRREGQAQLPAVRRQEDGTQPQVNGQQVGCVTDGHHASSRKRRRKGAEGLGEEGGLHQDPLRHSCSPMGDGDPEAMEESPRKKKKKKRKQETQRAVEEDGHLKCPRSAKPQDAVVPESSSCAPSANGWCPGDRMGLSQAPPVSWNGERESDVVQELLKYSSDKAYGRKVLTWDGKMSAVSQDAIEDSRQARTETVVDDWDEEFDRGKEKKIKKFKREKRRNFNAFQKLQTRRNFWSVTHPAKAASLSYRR
In short: as §1

USP38 = molecular target: T2, USP38 (UniProt Q8NB14)
T2 sequence (whole entry): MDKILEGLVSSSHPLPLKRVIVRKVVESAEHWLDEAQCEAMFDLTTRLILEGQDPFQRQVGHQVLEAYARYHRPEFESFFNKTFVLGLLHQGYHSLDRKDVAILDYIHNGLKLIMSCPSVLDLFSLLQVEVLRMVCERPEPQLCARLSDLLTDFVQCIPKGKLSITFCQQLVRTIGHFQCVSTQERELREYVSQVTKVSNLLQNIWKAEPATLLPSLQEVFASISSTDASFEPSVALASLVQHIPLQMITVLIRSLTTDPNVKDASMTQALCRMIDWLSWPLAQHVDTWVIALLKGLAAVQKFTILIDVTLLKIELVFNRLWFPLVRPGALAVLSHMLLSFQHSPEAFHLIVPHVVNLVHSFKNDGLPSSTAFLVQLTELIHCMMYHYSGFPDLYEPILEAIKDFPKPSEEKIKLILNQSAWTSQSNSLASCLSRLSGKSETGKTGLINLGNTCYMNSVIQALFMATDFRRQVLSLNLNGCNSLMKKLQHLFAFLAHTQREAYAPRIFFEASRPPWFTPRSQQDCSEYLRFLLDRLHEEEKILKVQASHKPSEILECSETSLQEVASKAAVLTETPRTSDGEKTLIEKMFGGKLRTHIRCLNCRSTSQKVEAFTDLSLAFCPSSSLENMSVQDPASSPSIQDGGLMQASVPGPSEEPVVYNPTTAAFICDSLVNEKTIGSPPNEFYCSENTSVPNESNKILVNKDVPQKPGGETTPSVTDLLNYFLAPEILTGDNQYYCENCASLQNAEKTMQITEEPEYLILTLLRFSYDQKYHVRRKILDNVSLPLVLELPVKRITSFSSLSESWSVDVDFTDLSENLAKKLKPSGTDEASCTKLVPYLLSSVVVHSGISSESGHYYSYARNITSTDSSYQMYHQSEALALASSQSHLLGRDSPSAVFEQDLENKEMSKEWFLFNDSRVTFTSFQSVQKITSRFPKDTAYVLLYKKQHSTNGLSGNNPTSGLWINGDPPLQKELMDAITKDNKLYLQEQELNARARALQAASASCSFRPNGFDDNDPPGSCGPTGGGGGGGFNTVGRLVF
In short: as §1

USP39 = molecular target: T3, USP39 (UniProt Q53GS9)
T3 sequence (whole entry): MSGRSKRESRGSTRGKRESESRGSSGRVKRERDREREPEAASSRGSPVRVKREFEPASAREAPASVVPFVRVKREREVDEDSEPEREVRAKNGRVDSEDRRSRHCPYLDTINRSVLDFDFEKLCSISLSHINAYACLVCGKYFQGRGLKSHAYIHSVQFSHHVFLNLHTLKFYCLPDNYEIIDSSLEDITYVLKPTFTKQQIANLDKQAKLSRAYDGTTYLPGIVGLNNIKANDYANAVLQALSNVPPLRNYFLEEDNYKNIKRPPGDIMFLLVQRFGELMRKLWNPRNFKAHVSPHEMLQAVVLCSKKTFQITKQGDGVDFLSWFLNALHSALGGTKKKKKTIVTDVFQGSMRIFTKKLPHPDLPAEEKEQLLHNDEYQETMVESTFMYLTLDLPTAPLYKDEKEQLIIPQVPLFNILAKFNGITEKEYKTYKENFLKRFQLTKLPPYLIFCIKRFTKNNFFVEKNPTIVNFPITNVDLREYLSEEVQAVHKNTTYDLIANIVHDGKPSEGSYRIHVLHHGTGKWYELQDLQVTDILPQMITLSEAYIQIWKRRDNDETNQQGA
In short: as §1

USP4 = molecular target: T4, USP4 (UniProt Q13107)
T4 sequence (whole entry): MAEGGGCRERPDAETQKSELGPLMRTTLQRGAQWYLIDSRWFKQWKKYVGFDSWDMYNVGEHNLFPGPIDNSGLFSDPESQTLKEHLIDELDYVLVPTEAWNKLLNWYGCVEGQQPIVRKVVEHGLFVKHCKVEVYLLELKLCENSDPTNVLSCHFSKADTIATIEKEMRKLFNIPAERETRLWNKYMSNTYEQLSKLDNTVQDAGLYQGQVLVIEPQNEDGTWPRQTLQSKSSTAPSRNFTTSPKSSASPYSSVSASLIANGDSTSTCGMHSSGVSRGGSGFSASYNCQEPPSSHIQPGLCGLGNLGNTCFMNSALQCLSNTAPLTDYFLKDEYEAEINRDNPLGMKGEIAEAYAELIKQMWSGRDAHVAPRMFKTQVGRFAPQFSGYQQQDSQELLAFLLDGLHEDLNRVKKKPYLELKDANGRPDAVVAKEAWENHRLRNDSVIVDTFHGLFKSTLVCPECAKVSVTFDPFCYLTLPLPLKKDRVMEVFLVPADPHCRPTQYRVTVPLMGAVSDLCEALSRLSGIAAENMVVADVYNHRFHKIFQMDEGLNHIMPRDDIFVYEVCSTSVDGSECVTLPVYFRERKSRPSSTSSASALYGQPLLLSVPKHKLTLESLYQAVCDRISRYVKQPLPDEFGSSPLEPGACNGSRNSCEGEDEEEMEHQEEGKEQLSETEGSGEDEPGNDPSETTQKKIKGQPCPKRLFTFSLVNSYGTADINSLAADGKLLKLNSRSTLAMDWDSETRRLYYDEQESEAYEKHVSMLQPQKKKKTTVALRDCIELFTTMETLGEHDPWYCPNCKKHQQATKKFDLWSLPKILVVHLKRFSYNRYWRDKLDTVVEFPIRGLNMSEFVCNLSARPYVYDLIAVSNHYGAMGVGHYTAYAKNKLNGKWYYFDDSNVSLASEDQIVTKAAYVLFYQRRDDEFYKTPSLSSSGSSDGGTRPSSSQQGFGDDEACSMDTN
In short: as §1

Measured: log2 ratio of Biotin-Ahx-Ub-VS probe labelling

USP34, sequence (Q70CQ2 whole entry, the tested form may be a part): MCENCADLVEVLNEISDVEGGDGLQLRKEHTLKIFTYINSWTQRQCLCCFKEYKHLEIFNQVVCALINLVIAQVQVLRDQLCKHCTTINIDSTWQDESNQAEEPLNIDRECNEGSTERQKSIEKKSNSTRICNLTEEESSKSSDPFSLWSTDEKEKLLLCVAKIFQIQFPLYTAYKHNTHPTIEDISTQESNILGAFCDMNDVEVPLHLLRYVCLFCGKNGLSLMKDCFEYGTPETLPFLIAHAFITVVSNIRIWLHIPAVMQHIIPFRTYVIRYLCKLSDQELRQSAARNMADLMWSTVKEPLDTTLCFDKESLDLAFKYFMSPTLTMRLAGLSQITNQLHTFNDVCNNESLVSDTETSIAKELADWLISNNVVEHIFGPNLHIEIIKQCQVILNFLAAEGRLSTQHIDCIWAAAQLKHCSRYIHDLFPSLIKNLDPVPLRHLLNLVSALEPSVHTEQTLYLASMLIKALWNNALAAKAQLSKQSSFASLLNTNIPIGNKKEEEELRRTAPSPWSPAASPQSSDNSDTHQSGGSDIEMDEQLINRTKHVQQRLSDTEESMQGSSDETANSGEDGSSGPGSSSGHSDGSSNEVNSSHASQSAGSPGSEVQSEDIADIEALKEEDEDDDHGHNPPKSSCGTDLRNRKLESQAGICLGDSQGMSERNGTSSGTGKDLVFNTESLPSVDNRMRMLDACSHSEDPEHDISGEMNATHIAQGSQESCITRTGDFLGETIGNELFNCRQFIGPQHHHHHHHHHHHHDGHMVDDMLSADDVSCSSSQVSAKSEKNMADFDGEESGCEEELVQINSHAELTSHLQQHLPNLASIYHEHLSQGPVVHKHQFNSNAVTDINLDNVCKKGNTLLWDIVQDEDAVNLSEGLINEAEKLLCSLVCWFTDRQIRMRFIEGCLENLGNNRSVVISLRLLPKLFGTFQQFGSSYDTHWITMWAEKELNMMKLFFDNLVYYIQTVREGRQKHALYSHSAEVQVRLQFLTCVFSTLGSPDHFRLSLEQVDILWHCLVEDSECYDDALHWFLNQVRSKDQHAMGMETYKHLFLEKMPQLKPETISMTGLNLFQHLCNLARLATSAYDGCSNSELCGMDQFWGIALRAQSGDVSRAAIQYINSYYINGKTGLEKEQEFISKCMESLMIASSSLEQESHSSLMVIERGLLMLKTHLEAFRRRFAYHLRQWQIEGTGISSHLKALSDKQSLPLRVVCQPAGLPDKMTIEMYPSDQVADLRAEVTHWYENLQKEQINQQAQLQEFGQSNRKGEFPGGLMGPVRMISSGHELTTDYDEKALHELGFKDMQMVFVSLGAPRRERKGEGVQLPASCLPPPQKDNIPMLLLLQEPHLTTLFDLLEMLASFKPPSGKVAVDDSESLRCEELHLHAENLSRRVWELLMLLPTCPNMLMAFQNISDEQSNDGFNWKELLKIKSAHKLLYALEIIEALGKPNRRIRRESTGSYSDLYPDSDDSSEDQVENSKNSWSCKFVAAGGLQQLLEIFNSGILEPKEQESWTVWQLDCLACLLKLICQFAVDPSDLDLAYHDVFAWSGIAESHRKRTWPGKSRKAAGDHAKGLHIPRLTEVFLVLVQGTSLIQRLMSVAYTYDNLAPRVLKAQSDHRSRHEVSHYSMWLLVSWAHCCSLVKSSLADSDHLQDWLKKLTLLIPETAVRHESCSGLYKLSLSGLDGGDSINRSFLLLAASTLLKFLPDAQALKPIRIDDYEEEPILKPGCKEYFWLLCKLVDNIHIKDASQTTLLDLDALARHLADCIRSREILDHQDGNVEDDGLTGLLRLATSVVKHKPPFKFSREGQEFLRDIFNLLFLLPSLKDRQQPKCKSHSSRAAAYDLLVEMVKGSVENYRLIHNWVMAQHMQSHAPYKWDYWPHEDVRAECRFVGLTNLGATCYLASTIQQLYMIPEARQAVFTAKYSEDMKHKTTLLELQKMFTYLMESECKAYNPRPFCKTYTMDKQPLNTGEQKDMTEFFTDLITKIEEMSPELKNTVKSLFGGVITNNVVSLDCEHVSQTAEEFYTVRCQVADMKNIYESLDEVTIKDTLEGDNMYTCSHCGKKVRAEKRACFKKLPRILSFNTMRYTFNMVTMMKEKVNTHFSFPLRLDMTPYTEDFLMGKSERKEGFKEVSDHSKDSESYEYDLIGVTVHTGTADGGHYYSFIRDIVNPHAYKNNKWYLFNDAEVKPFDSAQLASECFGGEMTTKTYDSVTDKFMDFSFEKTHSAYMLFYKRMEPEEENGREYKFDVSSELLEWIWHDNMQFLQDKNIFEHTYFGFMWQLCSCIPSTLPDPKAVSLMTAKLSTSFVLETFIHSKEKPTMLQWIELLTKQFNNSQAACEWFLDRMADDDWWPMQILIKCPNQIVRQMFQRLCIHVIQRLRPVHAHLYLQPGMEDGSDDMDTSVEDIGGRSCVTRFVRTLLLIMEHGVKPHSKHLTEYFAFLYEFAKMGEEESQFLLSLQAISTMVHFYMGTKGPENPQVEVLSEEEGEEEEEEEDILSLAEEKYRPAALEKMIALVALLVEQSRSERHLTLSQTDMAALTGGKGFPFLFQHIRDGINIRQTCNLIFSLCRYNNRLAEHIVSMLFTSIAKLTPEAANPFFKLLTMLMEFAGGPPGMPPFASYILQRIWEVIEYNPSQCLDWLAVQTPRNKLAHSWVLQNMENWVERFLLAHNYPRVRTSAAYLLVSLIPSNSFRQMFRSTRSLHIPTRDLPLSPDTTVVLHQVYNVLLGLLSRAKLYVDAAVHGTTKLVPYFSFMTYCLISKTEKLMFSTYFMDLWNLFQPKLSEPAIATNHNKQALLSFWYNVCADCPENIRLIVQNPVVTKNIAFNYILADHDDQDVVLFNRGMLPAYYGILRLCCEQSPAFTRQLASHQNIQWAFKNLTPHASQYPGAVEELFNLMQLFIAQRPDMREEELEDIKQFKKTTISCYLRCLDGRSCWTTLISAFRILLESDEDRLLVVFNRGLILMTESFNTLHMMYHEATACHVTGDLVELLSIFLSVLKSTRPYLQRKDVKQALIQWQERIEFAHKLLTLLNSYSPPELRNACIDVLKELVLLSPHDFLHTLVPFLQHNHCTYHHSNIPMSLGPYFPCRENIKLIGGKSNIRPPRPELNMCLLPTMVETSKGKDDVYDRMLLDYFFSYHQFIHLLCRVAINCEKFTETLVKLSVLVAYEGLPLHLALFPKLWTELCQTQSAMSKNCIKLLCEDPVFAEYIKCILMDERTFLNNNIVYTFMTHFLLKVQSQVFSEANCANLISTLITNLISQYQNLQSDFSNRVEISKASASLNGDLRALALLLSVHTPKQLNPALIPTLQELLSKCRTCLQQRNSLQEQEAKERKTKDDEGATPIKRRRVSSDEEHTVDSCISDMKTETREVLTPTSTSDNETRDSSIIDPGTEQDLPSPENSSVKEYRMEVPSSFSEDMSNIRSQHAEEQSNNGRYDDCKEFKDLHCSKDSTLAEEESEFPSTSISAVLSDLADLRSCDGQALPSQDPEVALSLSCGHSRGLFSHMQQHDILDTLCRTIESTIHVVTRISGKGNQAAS

CC(NC(=O)CCl)c1cccc2ccccc12 (stereo not given)
inactive: USP34 -0.0995 | USP36 -0.062 | USP38 0.0489 | USP39 0.171 | USP4 -0.154
